Data taken from PubChem BioAssay (EPA / NIEHS).
Results filed as inconclusive are left out. Calls of active or inactive are those of the source. How the source made its calls, unless noted: active means hit-call score of the fitted dose curve at least 0.9, where 1 is the maximum; inactive means score below 0.9.

How the values were obtained:
[1] = ATG_NRF2_ARE_CIS: Attagene CIS-FACTORIAL HepG2 Assay for human Nuclear Factor Erythroid 2 Related Factor 2 (NFR2) response to Antioxidant Response Elements (ARE) (AID 2282992); conditions: HepG2 Attagene ARE/NRF2 reporter, transcription factor activity; actives raise or lower the signal;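 on AC50: reporter mRNA level measured by RT-PCR and capillary electrophoresis fluorescence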
Procedure, shortened: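 Multiplexed reporter mRNA profiling in HepG2 after a 24 h chemical exposure. Curves fitted in both directions relative to DMSO negative control.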

[2] = ATG_Oct_MLP_CIS: Attagene CIS-FACTORIAL HepG2 Assay for human Octamer-Binding Transcription Factor (Oct) (AID 2282993); conditions: HepG2 Attagene cis-factorial Oct reporter, mRNA; actives raise or lower the signal
Procedure, shortened: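 After 24 h compound exposure, transfected HepG2 cells were lysed for total RNA; reporter-specific cDNA was PCR-amplified, fluorescently labelled and sized by capillary electrophoresis. Bidirectional curve fitting used DMSO as baseline.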

[3] = target: Cellular tumor antigen p53 (Homo sapiens) (UniProt P04637); test: ATG_p53_CIS: Attagene CIS-FACTORIAL HepG2 Assay for human p53 Transcription Factor (AID 2282994); conditions: HepG2 p53 cis-element reporter, Attagene mRNA; actives raise or lower the signal
Procedure, shortened: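 Multiplexed reporter mRNA assay in human HepG2 liver cells; cis-regulated units report endogenous factor activity. Values come from bidirectional curve fitting against DMSO negative control after 24 h treatment.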

[4] = BSK_3C_TissueFactor: BioMAP Diversity Plus: 3C Assay for Tissue Factor Biomarker Activity (AID 2282997); conditions: BioMAP 3C HUVEC, tissue factor biomarker readout; actives raise or lower the signal
Procedure, shortened: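 Primary human umbilical vein endothelial cells in the 3C system were exposed to test chemical for 24 h, then Tissue Factor measured by ELISA. Activity was fitted bidirectionally against DMSO as negative control and baseline.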

[5] = target: human Peroxisome Proliferator-activated Receptor alpha (PPARa), PPARA (gene 5465) (UniProt Q07869); test: ATG_PPARa_TRANS: Attagene TRANS-FACTORIAL HepG2 Assay for human Peroxisome Proliferator-activated Receptor alpha (PPARa) (AID 2283001; active means hit-call score of the fitted dose curve at least 0.9, where 1 is the maximum)
Procedure, shortened: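 HepG2 cells transiently transfected with multiplexed GAL4-UAS reporters driven by exogenous chimeric NR-Gal4 proteins; reporter mRNA measured after 24 h dosing. Read-out by RT-PCR, 6-FAM labelling, HpaI digestion and capillary electrophoresis; gain of signal versus DMSO.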

[6] = target: human Peroxisome Proliferator-activated Receptor delta (PPARd), PPARD (gene 5467) (UniProt Q03181); test: ATG_PPARd_TRANS: Attagene TRANS-FACTORIAL HepG2 Assay for human Peroxisome Proliferator-activated Receptor delta (PPARd) (AID 2283002; active means hit-call score of the fitted dose curve at least 0.9, where 1 is the maximum)
Procedure, shortened: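 HepG2 cells transiently transfected with GAL4-UAS multiplexed reporter units driven by exogenous chimeric NR-GAL4 proteins; 24 h compound exposure. Reporter mRNA measured by RT-PCR, 6-FAM primer extension, HpaI digestion and capillary electrophoresis; gain of signal fitted relative to DMSO.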

[7] = read-out: Intercellular Adhesion Molecule 1 (ICAM1), ICAM1 (gene 3383); test: BSK_3C_ICAM1: BioMAP Diversity Plus: 3C Assay for Intercellular Adhesion Molecule 1 (ICAM1) Biomarker Activity (AID 2283003); conditions: primary human endothelial cells (HUVEC); actives raise or lower the signal
Procedure, shortened: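 HUVEC primary cells stimulated under 3C conditions; ICAM1 measured by ELISA 24 h after compound dosing. Curves fitted bidirectionally against the DMSO baseline. Overt cytotoxicity checked by SRB staining of parallel cultures.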

[8] = target: human Retinoic Acid Receptor beta (RARb), RARB (gene 5915) (UniProt P10826); test: ATG_RARb_TRANS: Attagene TRANS-FACTORIAL HepG2 Assay for human Retinoic Acid Receptor beta (AID 2283004; active means hit-call score of the fitted dose curve at least 0.9, where 1 is the maximum)
Procedure, shortened: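 HepG2 cells transiently transfected with multiplexed GAL4-UAS reporter units expressing chimeric NR–Gal4 fusions; 24 h compound exposure. Reporter mRNA quantified by RT-PCR, 6-FAM labelling, HpaI digestion and capillary electrophoresis; gain-of-signal fitted against DMSO baseline.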

[9] = target: Retinoic acid receptor alpha (Homo sapiens) (UniProt P10276); test: ATG_RARa_TRANS: Attagene TRANS-FACTORIAL HepG2 Assay for human Retinoic Acid Receptor alpha (RARa) (AID 2283005; active means hit-call score of the fitted dose curve at least 0.9, where 1 is the maximum;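 on AC50: potency for increased reporter signal meaning RARa activation over DMSO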)
Procedure, shortened: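 HepG2 transiently transfected with multiplex GAL4-UAS reporter units including a human RARa–GAL4 chimera; 24 h compound exposure. Reporter mRNA quantified by RT-PCR, 6-FAM labeling and capillary electrophoresis; gain of signal versus DMSO.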

[10] = BSK_3C_Proliferation: Cell Proliferation Assessment in the BioMAP Diversity Plus: 3C Assay (AID 2283006); conditions: primary human endothelial cells (HUVEC);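 on AC50: potency may reflect either rise or fall in cell number versus DMSO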
Procedure, shortened: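 Subconfluent HUVEC (3C system) cultured with chemical; relative cell number read at 48 h by sulforhodamine B total-protein staining (0.1% SRB after 10% TCA fixation, 560 nm). Bidirectional fit relative to DMSO.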

[11] = target: Peroxisome proliferator-activated receptor gamma (Homo sapiens) (UniProt P37231); test: ATG_PPARg_TRANS: Attagene TRANS-FACTORIAL HepG2 Assay for human Peroxisome Proliferator-activated Receptor-gamma (PPARg) (AID 2283007; active means hit-call score of the fitted dose curve at least 0.9, where 1 is the maximum)
Procedure, shortened: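 Transient transfection of HepG2 with GAL4-UAS-driven reporter units; chemical dosing 24 h; total RNA → oligo(dT) RT → PCR with reporter primers → 6-FAM primer extension → HpaI digest 2 h 37 C → capillary electrophoresis. Positive direction vs DMSO.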

[12] = target: Nuclear receptor subfamily 1 group I member 2 (Homo sapiens) (UniProt O75469); test: ATG_PXR_TRANS: Attagene TRANS-FACTORIAL HepG2 Assay for human Pregnane X Receptor (PXR) (AID 2283008; active means hit-call score of the fitted dose curve at least 0.9, where 1 is the maximum)
Procedure, shortened: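 Measures mRNA induction of a GAL4-UAS-driven reporter in human HepG2 cells transiently expressing PXR fused to Gal4, following 24 h treatment. DMSO served as negative control and baseline.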

[13] = target: human Retinoic Acid Receptor gamma (RARg), RARG (gene 5916) (UniProt P13631); test: ATG_RARg_TRANS: Attagene TRANS-FACTORIAL HepG2 Assay for human Retinoic Acid Receptor gamma (RARg) (AID 2283009; active means hit-call score of the fitted dose curve at least 0.9, where 1 is the maximum)
Procedure, shortened: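 HepG2 transiently transfected with GAL4-UAS reporter units and chimeric NR-Gal4 constructs; 24 h compound exposure. Reporter mRNA quantified by RT-PCR, FAM labeling, HpaI digestion and capillary electrophoresis; gain-of-signal versus DMSO.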

[14] = target: Retinoic acid receptor RXR-alpha (Homo sapiens) (UniProt P19793); test: ATG_RXRa_TRANS: Attagene TRANS-FACTORIAL HepG2 Assay for human Retinoid X Receptor alpha (RXRa) (AID 2283012; active means hit-call score of the fitted dose curve at least 0.9, where 1 is the maximum)
Procedure, shortened: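 HepG2 cells transiently transfected with GAL4-UAS reporter units and chimeric RXRa-Gal4 protein, treated 24 h. Reporter mRNA measured by RT-PCR, fluorescent labelling, HpaI digestion and capillary electrophoresis. Induction fitted against DMSO.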

[15] = target: human Retinoid X Receptor beta (RXRb), RXRB (gene 6257) (UniProt P28702); test: ATG_RXRb_TRANS: Attagene TRANS-FACTORIAL HepG2 Assay for human Retinoid X Receptor beta (RXRb) (AID 2283013; active means hit-call score of the fitted dose curve at least 0.9, where 1 is the maximum)
Procedure, shortened: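 HepG2 cells were transiently transfected with multiplexed GAL4-UAS reporters and a chimeric RXRb-Gal4 construct, then exposed for 24 h. Reporter mRNA was quantified by RT-PCR, FAM labeling, HpaI digestion and capillary electrophoresis; gain of signal was scored against DMSO.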

[16] = BSK_3C_uPAR: BioMAP Diversity Plus: 3C Assay for Urokinase-type plasminogen activator receptor (uPAR) Biomarker Activity (AID 2282998); conditions: BioMAP 3C HUVEC, uPAR biomarker ELISA; actives raise or lower the signal
Procedure, shortened: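 Values derive from bidirectional curve fitting relative to DMSO, which served as baseline of activity. uPAR was measured by ELISA in human umbilical vein endothelial primary cultures 24 h after compound addition.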

[17] = BSK_3C_VCAM1: BioMAP Diversity Plus: 3C Assay for Vascular cell adhesion molecule 1 (VCAM1) Biomarker Activity (AID 2282999); conditions: BioMAP 3C HUVEC, VCAM1 ELISA, cytokine-stimulated; actives raise or lower the signal
Procedure, shortened: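 Human umbilical vein endothelial cells (3C system), biomarker read by ELISA 24 h after dosing; bidirectional fit against DMSO baseline. Cytotoxicity tracked by SRB total-protein staining in parallel cultures at biomarker time.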

[18] = target: human RAR-related Orphan Receptor beta (RORb), RORB (gene 6096) (UniProt Q92753); test: ATG_RORb_TRANS: Attagene TRANS-FACTORIAL HepG2 Assay for human RAR-related Orphan Receptor beta (RORb) (AID 2283010; active means hit-call score of the fitted dose curve at least 0.9, where 1 is the maximum)
Procedure, shortened: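 HepG2 cells transiently transfected with GAL4-UAS reporter units expressing chimeric NR-Gal4 protein; reporter mRNA measured 24 h after dosing by RT-PCR, 6-FAM labelling and capillary electrophoresis. Gain-of-signal fitted relative to DMSO baseline.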

[19] = target: human RAR-related Orphan Receptor gamma (RORg), RORC (gene 6097) (UniProt P51449); test: ATG_RORg_TRANS: Attagene TRANS-FACTORIAL HepG2 Assay for human RAR-related Orphan Receptor gamma (RORg) (AID 2283011; active means hit-call score of the fitted dose curve at least 0.9, where 1 is the maximum)
Procedure, shortened: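 Readout: reporter transcript induction (RT-PCR, fluorescent primer extension, capillary electrophoresis) after 24 h compound exposure of transiently transfected HepG2 cells carrying a RORg-Gal4 chimera and GAL4-UAS reporters; DMSO served as baseline, with increasing signal fitted.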

[20] = BSK_4H_Eotaxin3: BioMAP Diversity Plus: 4H Assay for Eotaxin 3 Biomarker Activity (AID 2283000); conditions: primary human endothelial cells (HUVEC); actives raise or lower the signal
Procedure, shortened: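 HUVEC, 24 h post-dose, ELISA for Eotaxin-3/CCL26. Gain or loss of signal fitted bidirectionally vs DMSO baseline.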

Measured: AC50

Chain of Retinoic acid receptor RXR-alpha (Homo sapiens) (P19793 whole entry, looked up, the tested form may be a part): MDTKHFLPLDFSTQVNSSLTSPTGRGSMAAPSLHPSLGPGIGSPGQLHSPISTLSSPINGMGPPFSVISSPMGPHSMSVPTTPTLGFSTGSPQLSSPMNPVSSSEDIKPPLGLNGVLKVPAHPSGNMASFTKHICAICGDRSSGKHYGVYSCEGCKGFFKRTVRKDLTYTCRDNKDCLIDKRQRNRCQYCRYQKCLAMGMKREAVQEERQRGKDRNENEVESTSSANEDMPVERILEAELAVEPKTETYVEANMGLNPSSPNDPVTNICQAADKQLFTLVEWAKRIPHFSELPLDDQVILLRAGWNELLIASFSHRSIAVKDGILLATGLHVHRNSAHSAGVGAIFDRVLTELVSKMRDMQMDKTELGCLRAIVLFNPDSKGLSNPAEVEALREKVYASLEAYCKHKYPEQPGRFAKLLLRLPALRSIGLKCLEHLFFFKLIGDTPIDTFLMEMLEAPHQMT
Chain of human Peroxisome Proliferator-activated Receptor alpha (PPARa), PPARA (gene 5465) (Q07869 whole entry, looked up, the tested form may be a part): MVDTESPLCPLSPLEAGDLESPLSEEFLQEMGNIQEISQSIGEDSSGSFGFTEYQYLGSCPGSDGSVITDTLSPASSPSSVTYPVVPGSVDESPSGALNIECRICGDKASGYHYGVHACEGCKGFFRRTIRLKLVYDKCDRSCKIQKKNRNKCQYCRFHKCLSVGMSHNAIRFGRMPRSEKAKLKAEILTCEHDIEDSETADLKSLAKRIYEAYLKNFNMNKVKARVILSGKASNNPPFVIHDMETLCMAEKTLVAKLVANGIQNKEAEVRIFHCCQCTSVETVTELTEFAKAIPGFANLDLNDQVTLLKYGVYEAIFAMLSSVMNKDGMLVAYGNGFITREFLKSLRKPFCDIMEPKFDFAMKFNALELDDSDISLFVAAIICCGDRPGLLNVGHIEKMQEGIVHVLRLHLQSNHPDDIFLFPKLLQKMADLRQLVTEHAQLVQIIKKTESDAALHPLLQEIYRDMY
Chain of Peroxisome proliferator-activated receptor gamma (Homo sapiens) (P37231 whole entry, looked up, the tested form may be a part): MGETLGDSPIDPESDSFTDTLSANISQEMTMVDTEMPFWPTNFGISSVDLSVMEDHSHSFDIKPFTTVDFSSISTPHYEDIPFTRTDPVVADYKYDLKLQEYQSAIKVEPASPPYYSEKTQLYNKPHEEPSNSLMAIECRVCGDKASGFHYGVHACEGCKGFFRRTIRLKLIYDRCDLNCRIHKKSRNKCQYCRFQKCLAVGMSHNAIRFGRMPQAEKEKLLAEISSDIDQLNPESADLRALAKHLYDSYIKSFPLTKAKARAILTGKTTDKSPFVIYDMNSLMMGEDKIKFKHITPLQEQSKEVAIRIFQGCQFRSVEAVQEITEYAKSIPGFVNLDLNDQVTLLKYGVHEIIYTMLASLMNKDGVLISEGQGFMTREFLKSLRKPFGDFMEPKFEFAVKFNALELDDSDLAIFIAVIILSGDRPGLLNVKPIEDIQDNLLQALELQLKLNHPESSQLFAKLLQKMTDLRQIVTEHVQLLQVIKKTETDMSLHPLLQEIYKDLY
Chain of Retinoic acid receptor alpha (Homo sapiens) (P10276 whole entry, looked up, the tested form may be a part): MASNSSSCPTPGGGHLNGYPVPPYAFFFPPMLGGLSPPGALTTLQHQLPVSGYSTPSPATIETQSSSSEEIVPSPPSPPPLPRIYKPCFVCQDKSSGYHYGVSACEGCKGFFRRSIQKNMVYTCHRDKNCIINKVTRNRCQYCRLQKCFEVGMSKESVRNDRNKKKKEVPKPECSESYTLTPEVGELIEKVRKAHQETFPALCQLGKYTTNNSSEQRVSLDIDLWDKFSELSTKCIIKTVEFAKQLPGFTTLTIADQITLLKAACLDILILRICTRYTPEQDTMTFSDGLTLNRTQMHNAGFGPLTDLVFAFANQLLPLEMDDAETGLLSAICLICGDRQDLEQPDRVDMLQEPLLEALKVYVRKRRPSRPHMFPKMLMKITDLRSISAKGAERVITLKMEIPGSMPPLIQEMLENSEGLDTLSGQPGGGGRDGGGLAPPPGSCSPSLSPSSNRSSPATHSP
Chain of human RAR-related Orphan Receptor beta (RORb), RORB (gene 6096) (Q92753 whole entry, looked up, the tested form may be a part): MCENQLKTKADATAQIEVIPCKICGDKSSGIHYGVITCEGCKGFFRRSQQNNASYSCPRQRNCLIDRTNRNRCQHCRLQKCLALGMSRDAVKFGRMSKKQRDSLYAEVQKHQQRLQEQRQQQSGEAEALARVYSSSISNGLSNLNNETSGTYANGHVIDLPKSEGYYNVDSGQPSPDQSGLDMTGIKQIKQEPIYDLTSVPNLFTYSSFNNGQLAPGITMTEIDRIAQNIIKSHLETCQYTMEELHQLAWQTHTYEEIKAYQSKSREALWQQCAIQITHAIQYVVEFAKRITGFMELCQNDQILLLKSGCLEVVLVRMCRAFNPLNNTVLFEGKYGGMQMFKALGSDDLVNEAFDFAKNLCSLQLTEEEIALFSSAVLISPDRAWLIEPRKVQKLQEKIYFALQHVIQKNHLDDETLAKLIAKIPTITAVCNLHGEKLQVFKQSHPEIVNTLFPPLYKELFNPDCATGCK
Chain of Nuclear receptor subfamily 1 group I member 2 (Homo sapiens) (O75469 whole entry, looked up, the tested form may be a part): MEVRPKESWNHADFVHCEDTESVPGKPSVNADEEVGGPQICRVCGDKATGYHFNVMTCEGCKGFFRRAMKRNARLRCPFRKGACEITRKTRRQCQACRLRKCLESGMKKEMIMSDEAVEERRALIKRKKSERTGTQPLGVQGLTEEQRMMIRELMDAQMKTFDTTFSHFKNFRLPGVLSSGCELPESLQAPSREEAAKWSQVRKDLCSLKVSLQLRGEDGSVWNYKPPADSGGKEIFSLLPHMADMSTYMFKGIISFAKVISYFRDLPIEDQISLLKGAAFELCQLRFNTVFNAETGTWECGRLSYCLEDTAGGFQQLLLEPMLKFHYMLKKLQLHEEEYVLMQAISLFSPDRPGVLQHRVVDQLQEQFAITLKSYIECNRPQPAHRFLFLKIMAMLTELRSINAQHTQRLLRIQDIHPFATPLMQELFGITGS
Chain of Cellular tumor antigen p53 (Homo sapiens) (P04637 whole entry, looked up): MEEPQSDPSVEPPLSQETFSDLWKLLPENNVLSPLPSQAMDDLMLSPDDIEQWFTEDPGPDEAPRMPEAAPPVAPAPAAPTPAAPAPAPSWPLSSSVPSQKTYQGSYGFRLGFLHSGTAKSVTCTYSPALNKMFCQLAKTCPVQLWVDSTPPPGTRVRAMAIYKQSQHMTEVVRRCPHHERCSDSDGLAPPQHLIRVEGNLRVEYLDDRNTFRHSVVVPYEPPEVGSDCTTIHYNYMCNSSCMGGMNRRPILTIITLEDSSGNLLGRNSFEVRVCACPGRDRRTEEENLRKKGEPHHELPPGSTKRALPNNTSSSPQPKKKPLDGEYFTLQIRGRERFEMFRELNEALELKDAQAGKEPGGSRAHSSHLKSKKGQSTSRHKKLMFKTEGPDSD
Chain of human Retinoic Acid Receptor beta (RARb), RARB (gene 5915) (P10826 whole entry, looked up, the tested form may be a part): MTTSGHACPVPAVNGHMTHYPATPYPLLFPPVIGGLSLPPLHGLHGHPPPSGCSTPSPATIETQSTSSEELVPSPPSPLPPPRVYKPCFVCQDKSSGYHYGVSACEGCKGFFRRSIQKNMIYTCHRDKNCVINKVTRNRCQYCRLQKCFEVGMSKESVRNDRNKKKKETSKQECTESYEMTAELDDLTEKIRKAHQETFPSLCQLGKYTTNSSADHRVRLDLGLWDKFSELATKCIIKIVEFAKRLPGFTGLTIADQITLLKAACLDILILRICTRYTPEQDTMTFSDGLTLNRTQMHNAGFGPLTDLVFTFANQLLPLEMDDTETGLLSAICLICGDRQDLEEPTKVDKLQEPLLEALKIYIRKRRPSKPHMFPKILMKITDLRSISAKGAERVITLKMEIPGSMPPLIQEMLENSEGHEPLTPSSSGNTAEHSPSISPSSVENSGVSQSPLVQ
Chain of human Retinoic Acid Receptor gamma (RARg), RARG (gene 5916) (P13631 whole entry, looked up, the tested form may be a part): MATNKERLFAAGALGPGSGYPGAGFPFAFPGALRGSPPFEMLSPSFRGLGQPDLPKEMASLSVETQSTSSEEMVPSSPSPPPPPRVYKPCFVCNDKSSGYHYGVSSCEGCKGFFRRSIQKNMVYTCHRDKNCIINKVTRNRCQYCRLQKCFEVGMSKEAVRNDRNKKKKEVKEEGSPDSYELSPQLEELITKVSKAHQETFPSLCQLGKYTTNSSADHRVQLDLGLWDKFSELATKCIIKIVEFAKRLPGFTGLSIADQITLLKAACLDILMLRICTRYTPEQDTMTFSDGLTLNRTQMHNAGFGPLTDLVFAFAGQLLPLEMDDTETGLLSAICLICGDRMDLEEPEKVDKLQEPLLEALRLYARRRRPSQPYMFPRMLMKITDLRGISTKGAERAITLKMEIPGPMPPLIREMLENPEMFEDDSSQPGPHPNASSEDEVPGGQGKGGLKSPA
Chain of human RAR-related Orphan Receptor gamma (RORg), RORC (gene 6097) (P51449 whole entry, looked up, the tested form may be a part): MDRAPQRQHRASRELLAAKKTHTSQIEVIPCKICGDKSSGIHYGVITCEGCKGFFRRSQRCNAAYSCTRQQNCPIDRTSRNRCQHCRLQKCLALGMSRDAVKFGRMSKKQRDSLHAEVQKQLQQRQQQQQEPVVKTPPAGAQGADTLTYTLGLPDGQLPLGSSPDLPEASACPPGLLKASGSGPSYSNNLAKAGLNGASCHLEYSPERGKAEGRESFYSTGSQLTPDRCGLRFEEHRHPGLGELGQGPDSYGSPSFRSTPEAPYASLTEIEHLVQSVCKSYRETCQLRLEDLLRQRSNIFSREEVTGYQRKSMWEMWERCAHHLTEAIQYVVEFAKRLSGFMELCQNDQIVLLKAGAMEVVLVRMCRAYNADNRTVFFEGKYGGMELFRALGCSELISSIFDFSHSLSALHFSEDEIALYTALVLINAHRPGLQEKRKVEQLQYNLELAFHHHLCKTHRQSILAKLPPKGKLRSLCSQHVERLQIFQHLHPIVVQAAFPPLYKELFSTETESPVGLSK

CC(C)(C)c1cc([N+](=O)[O-])cc(C(C)(C)C)c1O
active: [1] 2.48 µM | [2] 19.8 µM | [4] 3.94 µM | [9] 2.37 µM | [10] 0.704 µM | [11] 5.15 µM | [12] 6.49 µM | [14] 26.7 µM | [15] 2.54 µM
inactive: [3] | [5] | [6] | [7] | [8] | [13]

CCOC(=O)CC(=O)CCl
active: [1] 181 µM | [2] 24.3 µM | [3] 148 µM | [16] 0.0141 µM | [17] 20 µM | [10] 20 µM
inactive: [4] | [5] | [7] | [12] | [18] | [19] | [14] | [15]

O=[N+]([O-])c1cccc2ccccc12
active: [1] 23.7 µM | [12] 30.4 µM | [15] 100 µM
inactive: [2] | [3] | [4] | [16] | [5] | [7] | [10] | [11] | [14]

CCOC(=O)CCN(SN(C)C(=O)Oc1cccc2c1OC(C)(C)C2)C(C)C
active: [1] 26.2 µM | [4] 31.1 µM | [16] 32.5 µM | [17] 20 µM | [20] 28.8 µM | [10] 23.3 µM | [11] 0.713 µM | [12] 14.5 µM | [15] 37.8 µM
inactive: [2] | [3] | [5] | [6] | [7] | [14]

OC(Cc1ccccc1Cl)(Cn1[nH]cnc1=S)C1(Cl)CC1 (stereo unspecified)
active: [1] 12.1 µM | [3] 75.7 µM | [20] 20 µM | [10] 30.7 µM | [11] 59.8 µM | [12] 17.7 µM
inactive: [2] | [4] | [17] | [6] | [7] | [13] | [18] | [14]

Cc1cc(Cl)ccc1OC(C)C(=O)O (stereo unspecified)
not listed: [8] | [9] | [11] | [12] | [14] | [15] | [16] | [20]
inactive: all other assays above

COCC(=O)N(c1c(C)cccc1C)[C@H](C)C(=O)OC
active: [12] 20.2 µM
not listed: [6] | [15] | [18] | [20]
inactive: all other assays above

Nc1c(Oc2ccccc2)cc(O)c2c1C(=O)c1ccccc1C2=O
active: [1] 2.25 µM | [11] 6.44 µM | [12] 3.13 µM | [15] 17.4 µM
not listed: [16] | [20]
inactive: all other assays above
